Hits are enriched below; roughly 4.3% of the tested compounds scored in any of these assays.
MLL AF4-AF9 inh: inhibitors of AF4 peptide binding to AF9, primary screen, biochemical, AlphaScreen, biotin-AF4 peptide, FLAG-AF9, single point | inhibition, % at 10 µM | actives 0.47% (n = 350,000) | AID 651704, 2012;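 active means every replicate reaching a set inhibition limit, whatever the replicate mean, cut at about 25% in these data; inconclusive means mean inhibition reaches that limit but some replicates miss it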;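 further: 0% = plate neutral control median and 100% = total signal loss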
Target sequence (P42568 whole entry, looked up): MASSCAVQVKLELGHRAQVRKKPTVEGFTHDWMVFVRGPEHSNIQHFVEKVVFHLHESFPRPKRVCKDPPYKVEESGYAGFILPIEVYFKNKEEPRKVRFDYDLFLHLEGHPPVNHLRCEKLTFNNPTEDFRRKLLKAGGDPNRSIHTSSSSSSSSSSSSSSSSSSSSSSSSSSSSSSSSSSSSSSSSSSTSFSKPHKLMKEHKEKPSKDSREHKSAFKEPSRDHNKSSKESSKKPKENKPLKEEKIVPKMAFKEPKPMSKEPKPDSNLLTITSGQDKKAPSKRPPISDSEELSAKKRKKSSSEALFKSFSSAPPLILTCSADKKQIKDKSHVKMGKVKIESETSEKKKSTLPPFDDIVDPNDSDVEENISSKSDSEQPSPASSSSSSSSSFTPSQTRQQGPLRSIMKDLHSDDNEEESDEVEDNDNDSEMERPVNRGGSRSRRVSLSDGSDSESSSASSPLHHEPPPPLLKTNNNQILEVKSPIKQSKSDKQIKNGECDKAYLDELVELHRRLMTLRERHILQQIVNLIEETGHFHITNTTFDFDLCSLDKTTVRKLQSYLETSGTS
FGF22 binding: binders of human FGF22 protein, primary screen, FGF22 synaptogenesis inhibitor project, biophysical, thermal shift, single point; activity (Tm shift, normalised), % at 9.99 µM; recombinant FGF22 thermal shift, SYPRO orange fluorescence; percent of sucrose octasulfate shift, DMSO zero; Fibroblast growth factor 22 (Homo sapiens), Q9HCT0; actives 1.5% (n = 340,000); AID 651658, 2012;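 active means mean Tm shift, scaled 0 neutral to 100 positive control, at about 1.3% or above, every replicate too, limit read from the data; inconclusive means no clear call, values can overlap the other calls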
esBAF inh: Bmi1 luciferase reporter increase in mESCs, primary screen, esBAF inhibitor project, mouse ES cells, Bmi1 luciferase knock-in, single point | 24 h; 100% = twice the neutral-well signal | reporter increase, % at 12.5 µM | actives 2% (n = 350,000); in the data active means activation above about 40%; inconclusive means no clear call, values can overlap the other calls;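 further: 0% = median of the plate's neutral control wells and 100% = double that signal; a rise in the Bmi1 reporter signal indicates esBAF inhibition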
MITF TRPM1 HTS: activators of MITF-driven TRPM1 promoter reporter, primary screen, cell-based, SK-MEL-5, luciferase, single point; SK-MEL-5 TRPM1-promoter luciferase, 24 h; % of positive control, neutral wells = 0; activation, % at 12.5 µM; actives 0.75% (n = 300,000); AID 588334, 2011;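 active means mean activation of at least 80% with every replicate also reaching 80%; inconclusive means mean reaches 80% but some replicate falls short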;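 further: 0% = neutral control wells and 100% = parthenolide positive control wells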
Wnt act: Wnt/beta-catenin pathway activators, primary screen, cell-based, plate reader, single point | Wnt/beta-catenin reporter cell assay, activator | activation, % at 9.35 µM | actives 1.2% (n = 300,000) | AID 743398, 2014; in the data active means activation above about 30%, passing the limit was not always enough; inconclusive means no clear call, values can overlap the other calls;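 further: 0% = neutral control wells and 100% = positive control wells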
SMARCA2 activ: SMARCA2 (BRM) function activators, primary screen, cell-based, luminescence, high throughput; MG213 cells, MMTV-luciferase reporter, dexamethasone, overnight; activation, % at 9.1 µM; actives 1% (n = 370,000); in the data active means activation above about 7.8%;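 further: 0% = vehicle wells and 100% = reference activator wells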
An asterisk follows results filed as active.

`CC(C)OC(=O)CSc1nnc(C2CCCCC2)n1N` gave MLL AF4-AF9 inh -3, FGF22 binding 0, Wnt act 42* and SMARCA2 activ -2.
Screening Cc1ccc(S(=O)(=O)NC2=C(N3CCN(Cc4ccccc4)CC3)C(=O)c3ccccc3C2=O)cc1 returned MLL AF4-AF9 inh 35*, FGF22 binding 0, MITF TRPM1 HTS -39 and SMARCA2 activ 6.
Screening Cc1ccsc1/C=N/N1CCN(c2ccccc2)CC1 returned MLL AF4-AF9 inh 10, FGF22 binding 0, esBAF inh 49*, MITF TRPM1 HTS 63, Wnt act 19 and SMARCA2 activ 4.
Screening COc1ccc(-c2cnc3c(c2)C(=O)N([C@H](C)CO)C[C@H](C)[C@H](CN(C)C(=O)C2CCC2)O3)cc1 returned MLL AF4-AF9 inh -1, FGF22 binding 0 and esBAF inh 7.
Screening CN(C)C(=O)C[C@H]1CC[C@H]2[C@@H](COc3ccc(NC(=O)C4CC4)cc3C(=O)N2C)O1 returned MLL AF4-AF9 inh -1, FGF22 binding 0 and esBAF inh 0.
Screening O=C(Nc1ccc(N2CCOCC2)nc1)c1ccc(C(F)(F)F)cc1 returned MLL AF4-AF9 inh -1, FGF22 binding 0, MITF TRPM1 HTS 9, Wnt act -2 and SMARCA2 activ -7.
`Cc1ccc(Nc2n[nH]c(C)c2[N+](=O)[O-])cc1` gave MITF TRPM1 HTS 96*, Wnt act 45* and SMARCA2 activ 5.
O=C(COc1ccc(Br)cc1)N1CCc2ccccc21 was read as MLL AF4-AF9 inh -3, FGF22 binding 0, MITF TRPM1 HTS 99*, Wnt act 28 and SMARCA2 activ 2.
Cc1cc(/C=C2/C(=O)N(C)C(=S)N2C)ccc1N1CCCC1 was read as MLL AF4-AF9 inh 3, FGF22 binding 43*, esBAF inh 78*, MITF TRPM1 HTS 55, Wnt act 44* and SMARCA2 activ 5.
For CCSc1nnc(NC(=O)C2CCCCC2)s1 the results were esBAF inh 44* and SMARCA2 activ 4.
Cc1cccc(/C(N)=N/OC(=O)c2ccncc2)c1 was read as MLL AF4-AF9 inh 0, FGF22 binding 0, esBAF inh 12, MITF TRPM1 HTS 69, Wnt act 34* and SMARCA2 activ 5.
For C[C@H](NC(=O)C[C@@H]1CC[C@@H](NS(=O)(=O)c2cccc(F)c2)[C@H](CO)O1)c1ccccc1 the results were MLL AF4-AF9 inh 1, FGF22 binding 0 and esBAF inh -2.
`O=C(Nc1ccc(Cl)cc1)c1ccc2ncsc2c1` gave MLL AF4-AF9 inh -3, FGF22 binding 0, esBAF inh 65*, MITF TRPM1 HTS 64, Wnt act 19 and SMARCA2 activ 4.
For CCC(C)c1ccc(O)c(NC(=O)c2cccnc2)c1 (stereo unspecified) the results were esBAF inh 5, MITF TRPM1 HTS 1 and SMARCA2 activ -3.
COc1ccc(S(=O)(=O)Nc2cccc3c2O[C@@H](CN(C)C(=O)Nc2ccc(C(F)(F)F)cc2)[C@@H](C)CN([C@H](C)CO)C3=O)cc1 was read as MLL AF4-AF9 inh 0, FGF22 binding 0 and esBAF inh 0.
Screening COC(=O)[C@]1(Cc2ccccc2)N[C@H](CN(C)C(=O)NC(C)C)[C@@H]2C(=O)N(C)C(=O)[C@@H]21 returned MLL AF4-AF9 inh 1, FGF22 binding 44*, esBAF inh 2, MITF TRPM1 HTS 10, Wnt act -2 and SMARCA2 activ 1.
For CC12CCC(c3c(CO)nn(-c4ccccc4)c31)C2(C)C (stereo unspecified) the results were esBAF inh -5 and SMARCA2 activ -2.
`C[C@@H]1CN([C@@H](C)CO)C(=O)c2cc(NC(=O)c3ccccc3)ccc2O[C@@H](C)CCCCO[C@@H]1CN(C)C(=O)Nc1ccc(C(F)(F)F)cc1` gave MLL AF4-AF9 inh -13, FGF22 binding -1 and esBAF inh -1.
For COc1cccc(C(=O)Nc2ccc3c(c2)C(=O)N(C)[C@H]2CC[C@@H](CC(=O)NCc4ccccc4F)O[C@@H]2CO3)c1 the results were esBAF inh 2.
CC(C)(C)Cc1nnc(NC(=O)c2ccc3c(c2)OCO3)s1 was read as MLL AF4-AF9 inh 1, FGF22 binding 0, esBAF inh 46*, MITF TRPM1 HTS 68, Wnt act 15 and SMARCA2 activ 0.

Assay outcomes (PubChem BioAssay)
